Experimental findings from PubChem BioAssay (NCATS) are described below.

Values joined by “and” are separate entries in the source; they are usually repeats but may differ in a detail not shown here. Identical values can stand only once. Inconclusive results are not listed. Active and inactive are the calls of the source. Calls come from the whole dose curve; as a rule, active = well fitted curve in the direction sought with a large enough effect; inconclusive = small, poorly fitted or top-dose-only effect, or another doubt; inactive = no such curve, though single readings can be large; an effect the other way counts as inactive or inconclusive.

One assay is described as follows: Quantitative highthroughput screen to assess conditional lethalithy of P12 Ichikawa cells grown in Human Plasma-Like Medium with dialyzed fetal bovine serum (HPLM+ds) (AID 1963879). Note: nearly all actives have a fitted effect of over 35% in size. Note: potency is the fitted concentration of half-maximal effect. As to conditions: ATP luminescence, 48 h; Potency: viability; series mostly up to 45.8 µM; viability: at the top concentration. Summed up: (§1)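 Each medium arm—HPLM with 10% dialyzed FBS, or RPMI1640 with 5 mM glucose and 10% untreated or dialyzed FBS—was screened against an 11-point, 3-fold compound titration for 48 h at 37 °C, with CellTiter-Glo luminescence as endpoint.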
As a reminder, the viability is a read-out of living cells in per cent, often relative to untreated cells. With `COC1=C[C@@H]2[C@@H]3Cc4ccc(OC)c(O)c4[C@]2(CCN3C)CC1=O`, the “viability” value was 94.2% (inactive).

Take `C#CC1(O)CCC2C3CCC4=CC(=O)CCC4(C)C3CCC21C` (centres undefined): the “viability” value was 109% (inactive).

As to `CC(C)(O)C(=O)Nc1ccc([N+](=O)[O-])c(C(F)(F)F)c1`, the Potency is 8.33 µM (active).

Take `CCc1c(C(=O)C(N)=O)c2c(OCC(=O)O)cccc2n1Cc1ccccc1`: the “viability” value is 98.5% (inactive).

`CNC(=O)c1ccc(N2C(=S)N(c3ccc(C#N)c(C(F)(F)F)c3)C(=O)C23CCC3)cc1F`: the “viability” value was 100% (inactive).

The nature of another assay: Quantitative highthroughput screen to assess conditional lethalithy of P12 Ichikawa cells grown in RPMI1640 with dialyzed fetal bovine serum (RPMI+ds) (AID 1963880).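 For viability: 100% = DMSO wells and 0% = empty wells on each plate.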 Note: nearly all actives have a fitted effect of over 35% in size. Note: potency is the fitted concentration of half-maximal effect. As to conditions: ATP luminescence, 48 h; Potency: P12-Ichikawa viability; series mostly up to 45.8 µM; viability: at the top concentration. In outline: as §1
In the case of `O=c1[nH]c2ccccc2n1CCCN1CCC(n2c(=O)[nH]c3cc(Cl)ccc32)CC1`, the “viability” value is 98% (inactive).

For the molecule `O=C(O)C(=O)c1cn(Cc2ccccc2)c2ccc(-c3ccc(OC(F)(F)F)cc3)cc12`, the “viability” value is 98.7% (inactive).

`C#CC1(O)CCC2C3CCC4=CC(=O)CCC4(C)C3CCC21C` (centres undefined): the “viability” value was 105% (inactive).

In the case of `C[C@]12CCC(=O)C=C1CC[C@@H]1[C@H]3CC[C@](C)(O)[C@@]3(C)CC[C@@H]12`, the “viability” value was 98.4% [at 92.2 µM] (inactive).

On to `CC(C)(O)C(=O)Nc1ccc([N+](=O)[O-])c(C(F)(F)F)c1`, for which the Potency was 16.6 µM (active).

As to `Cc1cc(SCc2sc(-c3ccc(C(F)(F)F)c(F)c3)nc2C)ccc1OCC(=O)O`, the “viability” value was 88% (inactive).

As for `COc1ccc(C(=O)c2c(C)n(CCN3CCOCC3)c3ccccc23)cc1`, the “viability” value was 111% (inactive).

In the case of `CCOC(=O)Nc1ccc(NCc2ccc(F)cc2)cc1N`, the “viability” value is 90.1% (inactive).

Another assay in a line: Quantitative highthroughput screen to assess conditional lethalithy of P12 Ichikawa cells grown in RPMI1640 with untreated serum (RPMI+s) (AID 1963881).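 For viability: 100% = DMSO wells and 0% = empty wells without cells.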 Note: nearly all actives have a fitted effect of over 35% in size. Note: potency is the fitted concentration of half-maximal effect. As to conditions: ATP luminescence, 48 h; Potency: viability; series mostly up to 45.8 µM; viability: at the top concentration. Summed up:
as §1
Turning to `Cn1cc(C2=C(c3cn(C4CCN(Cc5ccccn5)CC4)c4ccccc34)C(=O)NC2=O)c2ccccc21`, the “viability” value is 102% (inactive).

Turning to `COc1ccc2c(c1OC)CN1CCc3cc4c(cc3C1C2)OCO4` (centres undefined), the Potency is 1.87 µM (active).

In the case of `CNC(=O)c1ccc(N2C(=S)N(c3ccc(C#N)c(C(F)(F)F)c3)C(=O)C23CCC3)cc1F`, the “viability” value is 108% (inactive).

The next assay can be described thus: Quantitative highthroughput screen to assess conditional lethalithy of SEM cells grown in Human Plasma-Like Medium with dialyzed fetal bovine serum (HPLM+ds) (AID 1963882). Note: nearly all actives have a fitted effect of over 35% in size. Note: potency is the fitted concentration of half-maximal effect. As to conditions: SEM B-ALL cells in HPLM+ds, CellTiter-Glo viability, 48 h; series mostly up to 45.8 µM; viability: at the top concentration. In outline:
as §1
Take `Cc1cc(SCc2sc(-c3ccc(C(F)(F)F)c(F)c3)nc2C)ccc1OCC(=O)O`: the “viability” value was 99.5% (inactive).

For the molecule `COc1ccc2c(c1OC)CN1CCc3cc4c(cc3C1C2)OCO4` (centres undefined), the Potency is 1.05 µM (active).

`CCc1c(C(=O)C(N)=O)c2c(OCC(=O)O)cccc2n1Cc1ccccc1`: the “viability” value was 86.5% (inactive).

The nature of another assay: Quantitative highthroughput screen to assess conditional lethalithy of SEM cells grown in RPMI1640 with unreated serum (RPMI+s) (AID 1963883). As to conditions: SEM B-ALL cells, CellTiter-Glo viability, 48 h; series mostly up to 45.8 µM; viability: at the top concentration. In outline: as §1
For orientation: In ATP-based viability assays light output follows the ATP content of the culture.
Turning to `Clc1ccccc1C(c1ccccc1)(c1ccccc1)n1cccn1`, the “viability” value is 85.9% (inactive).

For `Cc1cc(SCc2sc(-c3ccc(C(F)(F)F)c(F)c3)nc2C)ccc1OCC(=O)O`, the “viability” value was 105% (inactive).

Consider `CCc1c(C(=O)C(N)=O)c2c(OCC(=O)O)cccc2n1Cc1ccccc1`, for which the “viability” value was 83.3% (inactive).

On to `CNC(=O)c1ccc(N2C(=S)N(c3ccc(C#N)c(C(F)(F)F)c3)C(=O)C23CCC3)cc1F`, for which the “viability” value was 101% (inactive).

A further assay can be described thus: Quantitative highthroughput screen to assess conditional lethalithy of SEM cells grown in RPMI1640 with dialyzed fetal bovine serum (RPMI+ds) (AID 1963884).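 For viability: 100% = DMSO control wells and 0% = empty wells without cells.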 Note: nearly all actives have a fitted effect of over 35% in size. Note: potency is the fitted concentration of half-maximal effect. As to conditions: SEM B-ALL cells, RPMI+dialyzed FBS, CellTiter-Glo viability, 48 h; series mostly up to 45.8 µM; viability: at the top concentration. In outline:
as §1
Consider `C[C@]12CC[C@H]3[C@@H](CC[C@@]45O[C@H]4C(O)=C(C#N)C[C@]35C)[C@H]1CC[C@H]2O`, for which the Potency is 16.6 µM (active).

Take `C#CC1(O)CCC2C3CCC4=CC(=O)CCC4(C)C3CCC21C` (centres undefined): the “viability” value is 108% (inactive).

Regarding `CN(C)[C@@H]1C(=O)C(C(N)=O)=C(O)[C@@]2(O)C(=O)C3=C(O)c4c(O)cccc4[C@@](C)(O)[C@H]3C[C@@H]12`, the “viability” value was 99.5% (inactive).

For the molecule `CC(C)(O)C(=O)Nc1ccc([N+](=O)[O-])c(C(F)(F)F)c1`, the “viability” value was 103% (inactive).

As to `Clc1ccccc1C(c1ccccc1)(c1ccccc1)n1cccn1`, the “viability” value is 120% (inactive).

For `Cc1cc(SCc2sc(-c3ccc(C(F)(F)F)c(F)c3)nc2C)ccc1OCC(=O)O`, the “viability” value was 97.3% (inactive).

With `COc1ccc(C(=O)c2c(C)n(CCN3CCOCC3)c3ccccc23)cc1`, the “viability” value was 89.4% (inactive).

Take `CCOC(=O)Nc1ccc(NCc2ccc(F)cc2)cc1N`: the “viability” value was 78.6% (inactive).

For the molecule `Cn1cc(C2=C(c3cn(C4CCN(Cc5ccccn5)CC4)c4ccccc34)C(=O)NC2=O)c2ccccc21`, the Potency is 5.9 µM (active).

As to `COc1cc(C(=O)N2CC[C@@H](O)[C@@H](N)C2)cc2nc(-c3cc4ccccc4n3CC3CC3)n(C)c12`, the Potency was 0.831 µM (active).

Another assay can be described thus: Cellular viability qHTS for adrenocortical cancer (ACC) cell line SW-13 (AID 1963989).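 For activity (max response): cells grown in serum-free medium with ITS supplement; % is set by controls: 0 for no effect and ±100 for the full control effect.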 Note: nearly all actives have a fitted effect of over 65% in size. Note: potency is the fitted concentration of half-maximal effect. As to conditions: SW-13 ACC cells viability, CellTiter-Glo, 48 h; activity (max response): stronger effect = lower value. In outline: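 Luminescent ATP read-out (CellTiter-Glo, 20 min at room temperature) measured metabolically competent SW-13 cells after 48 h compound treatment. Final concentrations spanned up to 46 uM; bortezomib served as positive control.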
In general terms: qHTS replaces the single test concentration by a dilution series.
Regarding `C[C@]12CC[C@H]3[C@@H](CC[C@@]45O[C@H]4C(O)=C(C#N)C[C@]35C)[C@H]1CC[C@H]2O`, the activity (max response) is -2% (inactive).

With `O=c1[nH]c2ccccc2n1CCCN1CCC(n2c(=O)[nH]c3cc(Cl)ccc32)CC1`, the activity (max response) is -19.5% (inactive).

For the molecule `CCC1(CC)C(=O)NC(=O)NC1=O`, the activity (max response) was -9.27% (inactive).

For `COC1=C[C@@H]2[C@@H]3Cc4ccc(OC)c(O)c4[C@]2(CCN3C)CC1=O`, the activity (max response) is -18.4% (inactive).

Turning to `C=C(C)[C@@H]1CCC(C)=C[C@H]1c1c(O)cc(CCCCC)cc1O`, the Potency was 31.6 µM (active).

For `C#CC1(O)CCC2C3CCC4=CC(=O)CCC4(C)C3CCC21C` (centres undefined), the activity (max response) is 9.7% (inactive).

For the molecule `O=S(=O)(CC1CS1)c1ccc(Oc2ccccc2)cc1` (centres undefined), the activity (max response) was -6.36% (inactive).

With `CN(C)[C@@H]1C(=O)C(C(N)=O)=C(O)[C@@]2(O)C(=O)C3=C(O)c4c(O)cccc4[C@@](C)(O)[C@H]3C[C@@H]12`, the activity (max response) was 15% (inactive) and 6.24% (inactive).

In the case of `CC[C@@H](CO)NC(=O)[C@@H]1C=C2c3cccc4c3c(cn4C)C[C@H]2N(C)C1`, the activity (max response) is -2.39% (inactive).

With `c1cc2c(c(N3CCNCC3)c1)OCCO2`, the activity (max response) was -0.802% (inactive).

For `O=c1[nH]c2ccccc2n1C1CCNCC1`, the activity (max response) is 4.94% (inactive).

Regarding `CC(C)(O)C(=O)Nc1ccc([N+](=O)[O-])c(C(F)(F)F)c1`, the activity (max response) was -7.23% (inactive).

Regarding `CCCN1CCC[C@@H]2Cc3nc(N)ncc3C[C@H]21`, the activity (max response) was 3.03% (inactive).

As to `Clc1ccccc1C(c1ccccc1)(c1ccccc1)n1cccn1`, the activity (max response) was -15.1% (inactive).

In the case of `COP(=S)(OC)Oc1ccc(S(=O)(=O)N(C)C)cc1`, the activity (max response) was -2.83% (inactive).

Regarding `Cc1cc(SCc2sc(-c3ccc(C(F)(F)F)c(F)c3)nc2C)ccc1OCC(=O)O`, the activity (max response) was -20.9% (inactive).

With `CC(C)[C@H]1C(=O)N[C@H](CO)Cc2c[nH]c3cccc(c23)N1C`, the activity (max response) is -2.75% (inactive).

Regarding `CCC(C)(C)c1ccc(O)cc1`, the activity (max response) is 0.304% (inactive).

Regarding `CCN(CC)CCc1c[nH]c2ccccc12`, the activity (max response) is -11.9% (inactive).

As to `C[C@H]1CNCCc2ccc(Cl)cc21`, the activity (max response) was -1.47% (inactive).

On to `C#CCOC(C(=O)OCCN(C)C)(c1ccccc1)c1ccccc1`, for which the activity (max response) is 15.9% (inactive).

Turning to `COC(=O)[C@@]12OC[C@]34[C@H]([C@@H](O)[C@@H]1O)[C@@]1(C)CC(=O)C(O)=C(C)[C@@H]1C[C@H]3OC(=O)[C@H](OC(=O)/C=C(\C)C(C)C)[C@@H]24`, the Potency is 6.31 µM (active).

For `Cn1cc(C2=C(c3cn(C4CCN(Cc5ccccn5)CC4)c4ccccc34)C(=O)NC2=O)c2ccccc21`, the activity (max response) was -7.67% (inactive) and -14.7% (inactive).

On to `CCc1c(C(=O)C(N)=O)c2c(OCC(=O)O)cccc2n1Cc1ccccc1`, for which the activity (max response) was -1.25% (inactive).

Take `CC(C)(C)C(O)C(Oc1ccc(Cl)cc1)n1cncn1` (centres undefined): the activity (max response) is -16.3% (inactive).

For the molecule `COc1ccc(C(c2ccc(OC)cc2)C(Cl)(Cl)Cl)cc1`, the Potency is 28.2 µM (active).
